{"source": "PubChem BioAssay AID686979", "about": "(National Center for Advancing Translational Sciences (NCATS), 2013)", "note": "Out of some 420,000 compounds screened, about 50,000 (12%) were called active. Another 26% or so got no clear call; they are omitted. Shown is part of a subset that was picked to be rich in actives. A number with no mark means an inactive call. The call rests on the fitted dose curve; in most records, active means well fitted inhibition curve with a large enough effect; inconclusive means small, poorly fitted or top-dose-only effect; inactive means flat fitted curve, though single readings scatter. On the % scale 0 is the no-effect control and ±100 the full control effect; potency means the concentration at half of the fitted maximal effect.", "data": [{"experiment": "qHTS for Inhibitors of human tyrosyl-DNA phosphodiesterase 1 (TDP1): qHTS in cells in presence of CPT; further: nearly all actives have a fitted effect of over 55% in size", "conditions": "chicken DT40 Tdp1-/-;hTDP1 cells + 20 nM CPT, ATP luminescence, 48 h; series mostly up to 46.2 µM; activity change, negative = growth inhibition: at the top concentration", "in_short": "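Chicken DT40 Tdp1-/- cells complemented with human TDP1, 400 cells/well, exposed to compounds plus 20 nM camptothecin for at least 48 h at 37 C; viability read as ATP content by CellTiter-Glo luminescence.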", "values": [{"smiles": "O=C(OCCN1CCOCC1)C1(c2ccccc2)CCCC1", "activity change, negative = growth inhibition": "7.49%"}, {"smiles": "COC(=O)C1=C(c2c(C)noc2C)C[C@@H]2CC[C@H]1N2C(=O)NCc1ccc2c(c1)OCO2", "activity change, negative = growth inhibition": "-0.834%"}, {"smiles": "CCN(CC)C(=O)Oc1ccc(NC(=O)N2CCOCC2)cc1", "activity change, negative = growth inhibition": "-13%"}, {"smiles": "CCN1CCN(C(=O)Cc2coc3cc(C)cc(C)c23)CC1", "activity change, negative = growth inhibition": "-4.61%"}, {"smiles": "CCN1CCN(Cc2cc(OC)c3c(c2)OCO3)CC1", "activity change, negative = growth inhibition": "-11.6%"}, {"smiles": "CN(C(=O)CSc1nc2ccc(NC(=O)COc3ccccc3)cc2s1)c1ccccc1", "Potency": "25.9 µM (active)"}, {"smiles": "CC(=O)OC1C2(CC3N4C(=O)C5(CO)SSC4(CC31O)C(=O)N5C)OC(C)C(C)(C)C2=O", "note": "(stereo not given)", "Potency": "0.146 µM (active)"}, {"smiles": "CN1CCN(Cc2ccccc2C(F)(F)F)CC1", "activity change, negative = growth inhibition": "-1.55%"}, {"smiles": "CC(C)=C[C@@H]1[C@@H](C(=O)OCc2coc(Cc3ccccc3)c2)C1(C)C", "activity change, negative = growth inhibition": "0.519%"}, {"smiles": "CC[N+]1(CCOC(=O)C(O)(c2ccccc2)c2ccccc2)CCCCC1", "activity change, negative = growth inhibition": "3.37%"}, {"smiles": "O=C(O)C1CSC(c2cccnc2)N1", "note": "(stereo not given)", "Potency": "inactive"}, {"smiles": "CC1C2Cn3c(nc4ccccc43)C1N(C)O2", "note": "(stereo not given)", "activity change, negative = growth inhibition": "-1.39%"}, {"smiles": "CO[C@@H]1C[C@@H](C[C@H]2CC[C@H](C)[C@@H]([C@@H](C)C(=O)O)O2)O[C@]2(O[C@](C)([C@H]3CC[C@@](C)(C4OC([C@H]5O[C@@](O)(CO)[C@H](C)C[C@@H]5C)C[C@@H]4C)O3)C[C@H]2C)[C@@H]1C", "note": "(stereo not given in full)", "Potency": "0.588 µM (active)"}, {"smiles": "O=C(Nc1ccc(Cl)cc1C(=O)c1ccccc1)c1cc(Cl)cc(Cl)c1", "activity change, negative = growth inhibition": "-9.22%"}, {"smiles": "COC(=O)C1=C(c2cccc(OCc3ccccc3)c2)C[C@@H]2CC[C@H]1N2C(=O)NNCc1ccccc1", "Potency": "20.6 µM (active)"}, {"smiles": "Cc1nn(Cc2ccccc2Cl)c(Cl)c1C(=O)OC(C(=O)NC(N)=O)C(C)C", "note": "(stereo not given)", "activity change, negative = growth inhibition": "-2.59%"}, {"smiles": "CCOC(=O)C1CN(C)CCC1=O", "note": "(stereo not given)", "activity change, negative = growth inhibition": "-17.2%"}, {"smiles": "Cc1ccc(C(C)C)c(OCC(=O)N2CCN(CC(=O)N3CCOCC3)CC2)c1", "activity change, negative = growth inhibition": "1.32%"}, {"smiles": "Cc1cc(C=C2C(=O)NC(=O)NC2=O)c(C)n1-c1ccncc1", "activity change, negative = growth inhibition": "-1.71%"}, {"smiles": "COC(=O)C1=C(c2cc3ccccc3s2)C[C@@H]2CC[C@H]1N2C(=O)NC(C)C", "Potency": "23.1 µM (active)"}, {"smiles": "COc1cc(OC)cc(C2(C#N)CCN(C)CC2)c1", "activity change, negative = growth inhibition": "-17.9%"}, {"smiles": "COc1ccc(N=Cc2c(O)n(C)c(=O)[nH]c2=O)cc1", "activity change, negative = growth inhibition": "1.34%"}, {"smiles": "COc1ccc2[nH]cc(CCNCc3ccc(Br)cc3)c2c1", "Potency": "13 µM (active)"}, {"smiles": "CC1N=C(N)OC1c1ccccc1", "note": "(stereo not given)", "activity change, negative = growth inhibition": "-27.9% [at 92.5 µM]"}, {"smiles": "CC(Cc1ccccc1)NCCC(c1ccccc1)c1ccccc1", "note": "(stereo not given)", "Potency": "9.2 µM (active)"}, {"smiles": "CC(=O)C12CC(C)=C(C)CC1CC1C3CCC4=CC(=O)CCC4(C)C3CCC12C", "note": "(stereo not given)", "Potency": "13 µM (active)"}, {"smiles": "COC(=O)C1=C(c2ccc(-c3ccccc3)c(F)c2)C[C@@H]2CC[C@H]1N2C(=O)NCc1ccc(F)cc1", "Potency": "16.4 µM (active)"}, {"smiles": "C[C@]12CCC3C(CC[C@H]4C[C@@H](O)CC[C@]34C)C1C[C@@H](O)[C@H]2O", "note": "(stereo not given in full)", "activity change, negative = growth inhibition": "10.8%"}, {"smiles": "Cc1ccsc1C(=O)C1CCCN(Cc2ccc(O)cc2)C1", "note": "(stereo not given)", "activity change, negative = growth inhibition": "0.994%"}, {"smiles": "CC(C)c1ccc(-n2c(O)c(/C=N/N3CCOCC3)c(=O)[nH]c2=S)cc1", "activity change, negative = growth inhibition": "2.61%"}, {"smiles": "COC(=O)CN(CCCl)P1(=O)OCCCN1CCCl", "note": "(stereo not given)", "activity change, negative = growth inhibition": "6.16%"}, {"smiles": "COC(=O)[C@@]12C[C@@H](CC(=O)NCc3cccc(C(F)(F)F)c3)C(=O)N(Cc3ccco3)C1=CCC(C)(C)C2", "Potency": "20.6 µM (active)"}, {"smiles": "N[C@H](C(=O)O)c1cc(=O)[nH]o1", "activity change, negative = growth inhibition": "-1.29%"}, {"smiles": "O=c1[nH]c(=S)[nH]c(O)c1/C=C1\\C=Nc2ccccc21", "Potency": "7.31 µM (active)"}, {"smiles": "C[C@@]12CCC3C(CC[C@@H]4CC(O)CC[C@@]34C)C1CCC2O", "note": "(stereo not given in full)", "Potency": "inactive"}, {"smiles": "O=C1NC(=O)C(Cc2ccccc2)C(=O)N1", "activity change, negative = growth inhibition": "-5.53%"}, {"smiles": "C=Cn1ccnc1P(=S)(c1cc(N(CC)CC)ns1)c1nccn1C=C", "activity change, negative = growth inhibition": "-23.1%"}, {"smiles": "C[C@]12CCC3C(CC[C@H]4[C@H](O)[C@H](O)CC[C@]34C)C1CCC2=O", "note": "(stereo not given in full)", "Potency": "16.4 µM (active)"}, {"smiles": "C[C@]12CCC3C(CC[C@H]4[C@H](O)[C@H](O)CC[C@]34C)C1CC[C@@H]2O", "note": "(stereo not given in full)", "activity change, negative = growth inhibition": "2.04%"}, {"smiles": "COP(=O)(NS(=O)(=O)c1ccccc1)OC", "Potency": "inactive"}, {"smiles": "CCC(C)n1c(O)c(/C=N/Nc2nc3c(c(=O)n(C)c(=O)n3C)n2C)c(=O)[nH]c1=S", "note": "(stereo not given)", "activity change, negative = growth inhibition": "-24.8%"}, {"smiles": "COC(=O)[C@@H]1C(OC(=O)c2ccccc2)CC2CCC1N2C", "note": "(stereo not given in full)", "activity change, negative = growth inhibition": "-19.5%"}, {"smiles": "COC(=O)C(c1ccccc1)N1CCCCCC1", "note": "(stereo not given)", "activity change, negative = growth inhibition": "-14.3%"}, {"smiles": "CC12CN3CC(C)(CN(C1)C3c1cccs1)C2", "note": "(stereo not given)", "Potency": "inactive"}, {"smiles": "Cc1cccc(-n2c(C)nc3cc(C(=O)N4CCC5(CC4)OCCO5)ccc32)c1", "Potency": "20.6 µM (active)"}, {"smiles": "CC(C)(C)c1ccc(S(=O)(=O)Nc2ccc(O)c(Sc3nc4ccccc4s3)c2)cc1", "Potency": "18.4 µM (active)"}, {"smiles": "O=C(COC(=O)c1ccccc1)Nc1ccc(Cl)cc1C(=O)c1ccccc1", "activity change, negative = growth inhibition": "-11%"}, {"smiles": "COC(=O)C1=C(c2cc3ccccc3s2)C[C@@H]2CC[C@H]1N2C(=O)NCCO", "activity change, negative = growth inhibition": "-29.3%"}, {"smiles": "COCCNC(=O)CN1C2CCC1CC(O)(c1cccnc1)C2", "note": "(stereo not given)", "activity change, negative = growth inhibition": "12.8%"}, {"smiles": "CN(C)C(=O)NC(O)C(Cl)(Cl)Cl", "note": "(stereo not given)", "activity change, negative = growth inhibition": "-0.512%"}, {"smiles": "OC[C@@H]1CN(Cc2ccncc2)C[C@H](n2cnc3c(N4CCN(c5ccccc5)CC4)ncnc32)O1", "Potency": "2.06 µM (active)"}, {"smiles": "CCOC(=O)CNC(=O)N1Cc2cc(N3CCCCC3)ccc2-n2nncc2C1", "activity change, negative = growth inhibition": "-4.45%"}, {"smiles": "CCC1(CC(C)c2ccccc2)C(=O)NC(=O)NC1=O", "note": "(stereo not given)", "activity change, negative = growth inhibition": "-0.717%"}, {"smiles": "CSc1nc2ccc(C)cc2c(=O)n1-c1cccnc1", "activity change, negative = growth inhibition": "-17.6%"}, {"smiles": "O=c1[nH]c2ccccc2n1C1CCN(C(c2ccnc3ccccc23)c2nnnn2Cc2ccccc2)CC1", "note": "(stereo not given)", "Potency": "20.6 µM (active)"}, {"smiles": "c1cc2c(cc1[C@H]1OC[C@H]3[C@@H]1CO[C@@H]3c1ccc3c(c1)OCO3)OCO2", "activity change, negative = growth inhibition": "-10.6%"}, {"smiles": "CN1CC[C@H](c2c(O)cc(O)c3c(=O)cc(-c4ccccc4Cl)oc23)[C@H](O)C1", "Potency": "0.0944 µM (active)"}, {"smiles": "O=C1NC(=O)C(CCOc2ccccc2)(CCc2ccccc2)C(=O)N1", "activity change, negative = growth inhibition": "-7.38%"}, {"smiles": "CCCCOc1ccc(C(=O)N2CC(=O)Nc3ccc(Br)cc3C2c2ccc(F)cc2)cc1", "note": "(stereo not given)", "Potency": "23.1 µM (active)"}, {"smiles": "CCOc1ccc(CN(CCCl)CCCl)cc1C(=O)OC", "Potency": "4.11 µM (active)"}, {"smiles": "O=C(NC(=S)N1C[C@H]2C[C@H](C1)c1cccc(=O)n1C2)c1ccc(F)cc1", "activity change, negative = growth inhibition": "5.87%"}, {"smiles": "O=C(CCCn1c(=O)[nH]c2cc(Cl)ccc2c1=O)N1CCC2(CC1)OCCO2", "activity change, negative = growth inhibition": "-18.1%"}, {"smiles": "O=C(N/N=C/c1ccc([N+](=O)[O-])o1)c1cc([N+](=O)[O-])cc([N+](=O)[O-])c1O", "activity change, negative = growth inhibition": "-39.1%"}, {"smiles": "CCOC(=O)C1(c2ccccc2)CCN(CC(O)c2ccc(NC(C)=O)cc2)CC1", "note": "(stereo not given)", "activity change, negative = growth inhibition": "11.8%"}, {"smiles": "O=C(CN1CCCCC1)Nc1ccc(Br)cc1C(=O)c1ccccc1Cl", "activity change, negative = growth inhibition": "-26.2%"}]}]}
